This is an account of results in article PMC5540273 (PLoS ONE, 2017).

Values joined by “and” are separate entries in the source; they are usually repeats but may differ in a detail not shown here. Identical values can stand only once. Like-named read-outs stand apart in the source and are kept apart here.

The test system of one test is HPK1. Particulars: concentration: 1 μM, replicates: in singlicate, n = 1.
For a further test, the system named is HUNK. Particulars: concentration: 1 μM, replicates: in singlicate; n = 1.
Another test has as its system ICK. Particulars: concentration: 1 μM, replicates: in singlicate, n = 1.
Another test relates to IGF1R. Particulars: concentration: 1 μM, replicates: in singlicate, n = 1.
The next test relates to T1, IKK-alpha.
T1 construct: gene CHUK
Particulars: concentration: 1 μM, replicates: in singlicate, n = 1.

In another test the test system is T2, IKK-beta.
T2 construct: gene IKBKB
To be noted: concentration: 1 μM, replicates: in singlicate, n = 1.

For another test, the system named is T3, IKK-epsilon.
T3 construct: gene IKBKE
To be noted: concentration: 1 μM, replicates: in singlicate, n = 1.

The test system of the next test is INSRR. To be noted: concentration: 1 μM, replicates: in singlicate; n = 1.
For another test, the system named is INSR. Particulars: concentration: 1 μM, replicates: in singlicate, n = 1.
Another test deals with IRAK1. Particulars: concentration: 1 μM, replicates: in singlicate, n = 1.
Another test has as its system IRAK3. To be noted: concentration: 1 μM, replicates: in singlicate, n = 1.
The test system of a further test is IRAK4. To be noted: concentration: 1 μM, replicates: in singlicate, n = 1.
Another test has as its system ITK. To be noted: concentration: 1 μM, replicates: in singlicate, n = 1.
The subject of test [1] is JAK1(JH1domain-catalytic). Particulars: concentration: 1 μM, replicates: in singlicate, n = 1.
Test [2] concerns JAK1(JH2domain-pseudokinase). To be noted: concentration: 1 μM, replicates: in singlicate, n = 1.
Test [3] relates to JAK2(JH1domain-catalytic). Particulars: concentration: 1 μM, replicates: in singlicate, n = 1.
Test [4] has as its system JAK3(JH1domain-catalytic). To be noted: concentration: 1 μM, replicates: in singlicate, n = 1.
The next test relates to T4, JNK1.
T4 construct: gene MAPK8
Particulars: concentration: 1 μM, replicates: in singlicate, n = 1.

The next test concerns T5, JNK2.
T5 construct: gene MAPK9
Particulars: concentration: 1 μM, replicates: in singlicate, n = 1.

Another test relates to T6, JNK3.
T6 construct: gene MAPK10
Particulars: concentration: 1 μM, replicates: in singlicate, n = 1.
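Further: KINOMEscan kinase panel screen.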

In the case of `COCCNC(=O)c1ccc(-c2cc(C(=O)NC3CC3)cc(F)c2C)cc1` [GW868318], the “%Inh” value with HPK1 amounted to 4%; in the test with HUNK, 7%; in the test on ICK it was 40%; with IGF1R, 3%; in the test on IKK-alpha, 36%; with IKK-beta, 29%. The “%Inh” value in the test on IKK-epsilon amounted to 4%; with INSRR, 19%; in the test on INSR, 10%; with IRAK1, 37%; in the test with IRAK3, 23%; with IRAK4, 13%. In addition, the “%Inh” value was determined as 8% in the test with ITK; 0% in test [1]; 16% in [2]; 44% in test [3]; 0% in test [4]; 38% with JNK1. Also, the “%Inh” value with JNK2 is given as 49%; in the test with JNK3, 19%.
Turning to `CC(C)Oc1ccc2c(-c3ccnc(Nc4ccc(N5CCN(C)CC5)cc4)n3)cnn2n1` [GW696155], the “%Inh” value in the test with HPK1 is recorded as 54%; in the test on HUNK, 0%; in the test with ICK it was 49%; in the test on IGF1R it was 0%; in the test on IKK-alpha, 100%; with IKK-beta, 100%. In addition, the “%Inh” value with IKK-epsilon amounted to 54%; with INSRR, 0%; with INSR, 21%; in the test with IRAK1, 99.9%; in the test with IRAK3 it was 94.2%; in the test with IRAK4, 60%. Also, the “%Inh” value with ITK is 0%; in test [1] it was 48%; in test [2] it was 93.5%; in test [3], 99.4%; in test [4] it was 100%; in the test with JNK1, 100%. The “%Inh” value in the test with JNK2 amounted to 99.7%; with JNK3, 99.9%.
Turning to `CCc1ccnc(/C=C/c2n[nH]c3cc(Sc4ccccc4C(=O)NC)ccc23)c1`, the “%Inh” value in the test on HPK1 is on record as 30%; with HUNK, 0%; in the test on ICK it was 0%; with IGF1R, 0%; in the test on IKK-alpha, 8%; with IKK-beta, 4%. The “%Inh” value is 14% in the test on IKK-epsilon; 0% with INSRR; 0% in the test with INSR; 8% with IRAK1; 32% with IRAK3; 5% in the test with IRAK4. In addition, the “%Inh” value in the test on ITK is 1%; in test [1], 0%; in [2], 0%; in test [3] it was 0%; in test [4] it was 0%; in the test on JNK1, 0%. Besides, the figures for the “%Inh” value in the test on JNK2 and in the test on JNK3 were 3% and 0%, respectively.
`NCCNS(=O)(=O)c1ccc(-c2ccnc3[nH]ccc23)cc1` [GSK977617]: the “%Inh” value with HPK1 (1 µM) is 59% and 44%; with HUNK, 0%; with ICK (1 µM), 19% and 2%; in the test on IGF1R (1 µM), 8% and 16%; in the test with IKK-alpha (1 µM), 97.7% and 94.3%; in the test with IKK-beta (1 µM) it was 99.4%. Further, the “%Inh” value in the test with IKK-epsilon (1 µM) was 29% and 32%; with INSRR it was 2%; in the test with INSR (1 µM) it was 18% and 4%; with IRAK1 (1 µM), 81% and 65%; with IRAK3 (1 µM), 60% and 39%; in the test on IRAK4 (1 µM), 22% and 8%. Also, the “%Inh” value was 66% and 44% in the test with ITK (1 µM); 38% and 26% in [1] (1 µM); 32% and 25% in test [2] (1 µM); 95.6% and 90.8% in test [3] (1 µM); 83% and 84% in test [4] (1 µM); 42% and 18% with JNK1 (1 µM). The “%Inh” value in the test on JNK2 (1 µM) was 30% and 9%; in the test on JNK3 (1 µM), 27% and 15%.
In the case of `O=C(NCCCN1CCOCC1)c1cccc(Nc2nccc(Nc3ccc(Oc4ccccc4)cc3)n2)c1` [GW663929], the “%Inh” value in the test with HPK1 is reported as 8%; in the test on HUNK it was 0%; in the test with ICK it was 0%; with IGF1R, 0%; with IKK-alpha, 0%; with IKK-beta, 0%. For the same compound, the “%Inh” value with IKK-epsilon is on record as 0%; in the test on INSRR it was 0%; in the test with INSR, 15%; in the test on IRAK1, 28%; in the test on IRAK3, 63%; with IRAK4, 0%. Further, the “%Inh” value with ITK was found to be 0%; in test [1], 46%; in [2], 21%; in [3] it was 82%; in [4], 0%; in the test with JNK1, 33%. In addition, the “%Inh” value with JNK2 is given as 25%; with JNK3, 16%.
